According to PubChem BioAssay (EPA / NIEHS):
Where “and” joins values, the source holds several entries; their conditions need not be identical. Equal values may be shown once. Results filed as inconclusive are left out. Calls of active or inactive are those of the source. Rule for the calls, unless noted: active = hit-call score of the fitted dose curve at least 0.9, where 1 is the maximum; inconclusive = response in the unintended direction; inactive = score below 0.9.

Tests used:
[1] = target: Cytochrome P450 2C19 (Homo sapiens) (UniProt P33261); test: NVS_ADME_hCYP2C19: NovaScreen (NVS) CYP450-related Enzyme Activity (ADME) Assay for human CYP2C19 (AID 2283113);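 for AC50: potency for inhibition seen as loss of fluorescent signal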
Method in brief: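 Cell-free recombinant human CYP2C19 from insect cells, fluorescent substrate; activity read by fluorescence intensity 1 h after dosing. Primary screen in duplicate at 10 uM; actives retested in concentration series. Signal loss versus acetonitrile negative control.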

[2] = target: human CYP2C9, CYP2C9 (gene 1559) (UniProt P11712); test: NVS_ADME_hCYP2C9: NovaScreen (NVS) CYP450-related Enzyme Activity (ADME) Assay for human CYP2C9 (AID 2283108)
Method in brief: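 Fluorescence readout of CYP2C9 activity (SF9-expressed human enzyme) at 0.75 h. The primary screen used 10 uM in duplicate, with concentration-response follow-up for actives; acetonitrile was the negative control.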

[3] = target: human CYP4F12, CYP4F12 (gene 66002) (UniProt Q9HCS2); test: NVS_ADME_hCYP4F12: NovaScreen (NVS) CYP450-related Enzyme Activity (ADME) Assay for human CYP4F12 (AID 2283111)
Method in brief: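 Recombinant enzyme with a fluorescent substrate, signal read at 0.5 h post-dose; activity loss analysed relative to acetonitrile. Compounds first run in duplicate at 10 uM, with follow-up concentration-response testing of actives.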

[4] = target: human CYP2D6, CYP2D6 (gene 1565) (UniProt P10635); test: NVS_ADME_hCYP2D6: NovaScreen (NVS) CYP450-related Enzyme Activity (ADME) Assay for human CYP2D6 (AID 2283107)
Method in brief: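 Cell-free assay using recombinant human CYP2D6 expressed in insect cells, with a fluorogenic substrate read after 1 h. Primary screen in duplicate at 10 uM; actives followed up in concentration series. Loss of signal fitted relative to acetonitrile.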

[5] = target: human CYP1A2, CYP1A2 (gene 1544) (UniProt P05177); test: NVS_ADME_hCYP1A2: NovaScreen (NVS) CYP450-related Enzyme Activity (ADME) Assay for human CYP1A2 (AID 2283102);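 note: potency for inhibition since loss of fluorescence marks reduced CYP1A2 activity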
Method in brief: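 Recombinant human CYP1A2 from insect cells, cell-free, fluorogenic substrate; read 0.5 h after dosing with loss of fluorescence signal indicating inhibition. Primary screen in duplicate at 10 uM, acetonitrile as negative control.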

[6] = target: Cytochrome P450 3A4 (Homo sapiens) (UniProt P08684); test: NVS_ADME_hCYP3A4: NovaScreen (NVS) CYP450-related Enzyme Activity (ADME) Assay for human CYP3A4 (AID 2283110)
Method in brief: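 Compounds screened in duplicate at 10 uM, with follow-up concentration-response for actives, against insect-cell-expressed recombinant enzyme. Activity read by fluorescence 0.33 h after dosing; loss of signal versus acetonitrile control indicates inhibition.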

[7] = target: human CYP2B6, CYP2B6 (gene 1555) (UniProt P20813); test: NVS_ADME_hCYP2B6: NovaScreen (NVS) CYP450-related Enzyme Activity (ADME) Assay for human CYP2B6 (AID 2283101)
Method in brief: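 Compounds were first screened in duplicate at 10 uM against recombinant enzyme, with the fluorescent product measured after 1 hour. Active compounds were retested over a concentration series. Loss of fluorescence versus acetonitrile control was scored as reduced enzyme activity.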

[8] = target: rat CYP2A2, Cyp2a2 (gene 24895) (UniProt P15149); test: NVS_ADME_rCYP2A2: NovaScreen (NVS) CYP450-related Enzyme Activity (ADME) Assay for rat CYP2A2 (AID 2283116)
Method: (§1) NVS_ADME_rCYP2A2 is a biochemical, single-readout assay that uses extracted gene-proteins in a cell-free assay. Measurements were taken 0.2 hour after chemical dosing in a 96-well plate.NVS_ADME_rCYP2A2 is one of one assay component(s) measured or calculated from the NVS_ADME_rCYP2A2 assay. It is designed to make measurements of enzyme activity, a form of enzyme reporter, as detected with fluorescence intensity signals by Fluorescence technology.Data from the assay component NVS_ADME_rCYP2A2 was analyzed into 1 assay endpoint. This assay endpoint, NVS_ADME_rCYP2A2, was analyzed in the positive analysis fitting direction relative to Acetonitrile as the negative control and baseline of activity. Using a type of enzyme reporter, loss-of-signal activity can be used to understand changes in the enzymatic activity as they relate to the gene Cyp2a2. Furthermore, this assay endpoint can be referred to as a primary readout, because this assay has produced multiple assay endpoints where this one serves a enzymatic activity function. To generalize the intended target to other relatable targets, this assay endpoint is annotated to the cyp intended target family, where the subfamily is xenobiotic metabolism.
Binding assays used specific radioligands (tritiated, iodinated) with non-radioactive competitive displacement ligands in agonist or antagonist protocols (as indicated) and various reference compounds and inhibitors to titrate specific binding to receptors and transporters. Most enzyme assays (CYPs, kinases, phosphatases, proteases, HDACs) used recombinant protein and specific substrates (fluorescence mostly, some colorimetric and radioactive) and inhibitors, followed by a biochemical separation of substrate and product. All assays for the biochemical HTS were initially run in duplicate at a single concentration (10 uM for CYP450 assays and 25 uM for all others). […]

rat CYP2B1, gene 24300 = test: NVS_ADME_rCYP2B1: NovaScreen (NVS) CYP450-related Enzyme Activity (ADME) Assay for rat CYP2B1 (AID 2283117)
Method in brief: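 Cell-free fluorescence enzyme assay, recombinant rat CYP2B1, 0.75 h after dosing. Single-concentration duplicates at 10 uM preceded concentration series (max 20 uM) for actives; acetonitrile as negative-control baseline.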

[9] = target: human CYP2C8, CYP2C8 (gene 1558) (UniProt P10632); test: NVS_ADME_hCYP2C8: NovaScreen (NVS) CYP450-related Enzyme Activity (ADME) Assay for human CYP2C8 (AID 2283104; active = hit-call score of the fitted dose curve at least 0.9, where 1 is the maximum; inactive = score below 0.9)
Method: as §1, with “NVS_ADME_hCYP2C8” for “NVS_ADME_rCYP2A2”, “0.5” for “0.2”, “plate.NVS_ADME_hCYP2C8” for “plate.NVS_ADME_rCYP2A2”, “NVS_ADME_hCYP2C8,” for “NVS_ADME_rCYP2A2,”, “CYP2C8.” for “Cyp2a2.”, “metabolism. […]” for “metabolism.”

Chain of Cytochrome P450 3A4 (Homo sapiens) (P08684 whole entry, looked up): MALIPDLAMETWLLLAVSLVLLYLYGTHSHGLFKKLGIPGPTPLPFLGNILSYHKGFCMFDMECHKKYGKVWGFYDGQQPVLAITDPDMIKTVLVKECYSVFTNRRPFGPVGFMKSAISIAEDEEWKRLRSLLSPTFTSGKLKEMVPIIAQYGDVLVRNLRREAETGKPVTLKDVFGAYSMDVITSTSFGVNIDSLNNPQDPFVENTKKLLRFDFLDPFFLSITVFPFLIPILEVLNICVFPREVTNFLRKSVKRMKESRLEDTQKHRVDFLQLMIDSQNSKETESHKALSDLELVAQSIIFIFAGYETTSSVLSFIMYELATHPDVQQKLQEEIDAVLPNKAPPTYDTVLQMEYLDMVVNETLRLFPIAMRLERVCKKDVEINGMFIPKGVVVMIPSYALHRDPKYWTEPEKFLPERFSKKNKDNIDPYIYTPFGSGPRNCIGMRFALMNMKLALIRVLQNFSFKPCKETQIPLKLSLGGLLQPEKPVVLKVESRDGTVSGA
Chain of rat CYP2A2, Cyp2a2 (gene 24895) (P15149 whole entry, looked up): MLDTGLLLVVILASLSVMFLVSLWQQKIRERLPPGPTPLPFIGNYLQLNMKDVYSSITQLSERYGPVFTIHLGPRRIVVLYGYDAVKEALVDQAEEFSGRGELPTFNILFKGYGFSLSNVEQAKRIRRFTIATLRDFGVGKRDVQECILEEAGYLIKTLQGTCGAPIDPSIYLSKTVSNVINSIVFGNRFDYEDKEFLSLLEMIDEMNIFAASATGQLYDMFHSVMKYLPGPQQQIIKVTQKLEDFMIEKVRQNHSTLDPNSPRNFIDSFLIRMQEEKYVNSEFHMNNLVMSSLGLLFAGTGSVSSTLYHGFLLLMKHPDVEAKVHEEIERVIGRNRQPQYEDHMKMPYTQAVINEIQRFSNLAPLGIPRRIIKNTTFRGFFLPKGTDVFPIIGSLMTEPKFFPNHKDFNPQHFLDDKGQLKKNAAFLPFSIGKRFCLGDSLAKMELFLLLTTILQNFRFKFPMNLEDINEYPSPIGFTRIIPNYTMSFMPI
Chain of human CYP1A2, CYP1A2 (gene 1544) (P05177 whole entry, looked up): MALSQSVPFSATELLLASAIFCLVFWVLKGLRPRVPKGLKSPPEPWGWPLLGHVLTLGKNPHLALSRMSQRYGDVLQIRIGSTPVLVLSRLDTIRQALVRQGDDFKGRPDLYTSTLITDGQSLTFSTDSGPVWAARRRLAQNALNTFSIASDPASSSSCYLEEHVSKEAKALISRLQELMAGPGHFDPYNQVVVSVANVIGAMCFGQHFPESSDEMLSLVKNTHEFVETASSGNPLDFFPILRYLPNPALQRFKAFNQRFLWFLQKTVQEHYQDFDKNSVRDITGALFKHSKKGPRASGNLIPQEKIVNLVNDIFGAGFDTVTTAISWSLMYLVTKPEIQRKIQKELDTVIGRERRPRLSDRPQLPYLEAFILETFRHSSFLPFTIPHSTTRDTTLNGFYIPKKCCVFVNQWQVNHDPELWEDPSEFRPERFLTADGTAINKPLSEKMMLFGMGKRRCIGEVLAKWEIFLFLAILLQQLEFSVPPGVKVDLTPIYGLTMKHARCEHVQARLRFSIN
Chain of human CYP2B6, CYP2B6 (gene 1555) (P20813 whole entry, looked up): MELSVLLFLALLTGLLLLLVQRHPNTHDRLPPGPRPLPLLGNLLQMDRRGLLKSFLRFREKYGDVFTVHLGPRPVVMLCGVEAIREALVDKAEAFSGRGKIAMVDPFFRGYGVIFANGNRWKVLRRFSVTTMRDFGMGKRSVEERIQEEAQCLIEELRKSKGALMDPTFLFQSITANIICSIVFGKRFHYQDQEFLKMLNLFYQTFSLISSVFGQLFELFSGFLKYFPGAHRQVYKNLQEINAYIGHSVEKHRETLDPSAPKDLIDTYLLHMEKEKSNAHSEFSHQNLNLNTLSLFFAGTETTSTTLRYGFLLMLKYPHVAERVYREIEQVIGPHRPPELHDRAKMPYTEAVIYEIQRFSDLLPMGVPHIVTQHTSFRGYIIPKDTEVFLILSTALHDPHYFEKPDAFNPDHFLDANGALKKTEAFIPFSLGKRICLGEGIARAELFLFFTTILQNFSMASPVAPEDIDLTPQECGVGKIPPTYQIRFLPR
Chain of human CYP2C9, CYP2C9 (gene 1559) (P11712 whole entry, looked up): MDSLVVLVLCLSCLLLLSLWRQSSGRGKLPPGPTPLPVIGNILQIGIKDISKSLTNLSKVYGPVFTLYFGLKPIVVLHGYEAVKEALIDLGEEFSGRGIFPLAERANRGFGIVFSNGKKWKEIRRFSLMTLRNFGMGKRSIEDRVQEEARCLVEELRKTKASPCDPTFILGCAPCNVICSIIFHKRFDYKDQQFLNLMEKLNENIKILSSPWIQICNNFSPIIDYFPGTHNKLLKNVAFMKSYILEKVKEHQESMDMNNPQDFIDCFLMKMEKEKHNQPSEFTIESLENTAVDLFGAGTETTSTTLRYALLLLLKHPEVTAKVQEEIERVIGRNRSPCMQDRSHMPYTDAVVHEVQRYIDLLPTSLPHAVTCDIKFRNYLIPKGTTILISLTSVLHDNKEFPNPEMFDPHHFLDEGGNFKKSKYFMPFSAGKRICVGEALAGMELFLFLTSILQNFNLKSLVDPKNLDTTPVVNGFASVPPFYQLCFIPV
Chain of human CYP2D6, CYP2D6 (gene 1565) (P10635 whole entry, looked up): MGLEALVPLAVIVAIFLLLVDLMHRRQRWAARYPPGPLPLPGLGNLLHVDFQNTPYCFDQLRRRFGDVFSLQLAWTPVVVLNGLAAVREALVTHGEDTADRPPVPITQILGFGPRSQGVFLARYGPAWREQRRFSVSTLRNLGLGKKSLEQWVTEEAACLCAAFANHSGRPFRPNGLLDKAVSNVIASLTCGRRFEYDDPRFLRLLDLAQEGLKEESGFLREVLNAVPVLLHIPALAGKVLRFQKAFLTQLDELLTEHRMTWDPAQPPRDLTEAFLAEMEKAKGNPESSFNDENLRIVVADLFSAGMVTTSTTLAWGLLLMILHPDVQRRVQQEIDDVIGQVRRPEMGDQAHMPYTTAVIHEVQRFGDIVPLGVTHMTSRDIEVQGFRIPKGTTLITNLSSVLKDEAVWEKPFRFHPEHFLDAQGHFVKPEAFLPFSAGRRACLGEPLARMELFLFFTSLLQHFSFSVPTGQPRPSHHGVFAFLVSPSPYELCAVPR
Chain of human CYP4F12, CYP4F12 (gene 66002) (Q9HCS2 whole entry, looked up): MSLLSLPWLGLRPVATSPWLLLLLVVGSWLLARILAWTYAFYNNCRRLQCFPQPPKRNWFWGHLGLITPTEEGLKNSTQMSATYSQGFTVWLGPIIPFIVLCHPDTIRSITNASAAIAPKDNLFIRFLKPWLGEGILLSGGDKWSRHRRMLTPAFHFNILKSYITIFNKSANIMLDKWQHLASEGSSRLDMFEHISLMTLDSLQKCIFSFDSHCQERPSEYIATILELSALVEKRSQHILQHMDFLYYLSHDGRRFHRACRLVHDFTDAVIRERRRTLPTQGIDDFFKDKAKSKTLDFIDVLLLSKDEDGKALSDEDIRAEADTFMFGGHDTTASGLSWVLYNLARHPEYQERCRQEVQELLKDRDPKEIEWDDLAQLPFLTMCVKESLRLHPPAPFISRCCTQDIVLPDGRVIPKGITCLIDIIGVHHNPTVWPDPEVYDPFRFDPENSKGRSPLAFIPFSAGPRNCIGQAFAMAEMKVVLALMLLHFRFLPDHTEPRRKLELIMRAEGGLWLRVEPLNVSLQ
Chain of human CYP2C8, CYP2C8 (gene 1558) (P10632 whole entry, looked up): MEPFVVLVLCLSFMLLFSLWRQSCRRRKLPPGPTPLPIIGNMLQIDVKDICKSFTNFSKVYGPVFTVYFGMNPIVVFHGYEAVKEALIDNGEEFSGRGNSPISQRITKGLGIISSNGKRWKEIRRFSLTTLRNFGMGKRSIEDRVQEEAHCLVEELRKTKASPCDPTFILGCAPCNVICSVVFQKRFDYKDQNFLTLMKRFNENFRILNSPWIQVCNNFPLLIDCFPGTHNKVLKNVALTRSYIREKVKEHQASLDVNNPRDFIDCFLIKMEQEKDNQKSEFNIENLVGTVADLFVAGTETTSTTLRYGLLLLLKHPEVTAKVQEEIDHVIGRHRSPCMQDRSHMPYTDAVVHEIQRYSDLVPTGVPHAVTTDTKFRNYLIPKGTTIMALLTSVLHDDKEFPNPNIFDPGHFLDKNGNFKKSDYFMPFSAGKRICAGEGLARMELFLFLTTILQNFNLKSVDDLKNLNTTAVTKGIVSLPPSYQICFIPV

Structure (SMILES): CN(C)CCO
- outcome [1]: inactive

Structure (SMILES): O=C(O)C(F)(F)C(F)(F)C(F)(F)C(F)(F)C(F)(F)C(F)(F)C(F)(F)C(F)(F)F
- AC50 [2]: 0.643 µM (active)

Structure (SMILES): Nc1ccc(-c2ccc(N)cc2)cc1
- AC50 [2]: 10 µM (active)
- AC50 [1]: 8.09 µM (active)

Structure (SMILES): O=C(O)C(F)(F)C(F)(F)C(F)(F)C(F)(F)C(F)(F)C(F)(F)C(F)(F)C(F)(F)C(F)(F)F
- AC50 [2]: 1.12 µM (active)

Structure (SMILES): CC(C)C(=O)OCC(C)(C)C(OC(=O)C(C)C)C(C)C (stereo unspecified)
- AC50 [3]: 6.26 µM (active)

Structure (SMILES): CO/C=C(/C(=O)OC)c1ccccc1COc1cccc(C(F)(F)F)n1
- outcome [4]: inactive
- AC50 [2]: 6.85 µM (active)
- AC50 [1]: 1 µM (active)

Structure (SMILES): CC(C)(O)C(=O)Nc1ccc([N+](=O)[O-])c(C(F)(F)F)c1
- AC50 [5]: 3.38 µM (active)
- outcome [2]: inactive
- AC50 [1]: 3.49 µM (active)

Structure (SMILES): CCCCCCCCCC[N+](C)(C)CCCCCCCCCC
- AC50 [5]: 14.3 µM (active)
- AC50 [4]: 1.38 µM (active)
- AC50 [6]: 9.61 µM (active)
- AC50 [1]: 6.37 µM (active)

Structure (SMILES): O=S(=O)(O)C(F)(F)C(F)(F)C(F)(F)C(F)(F)C(F)(F)C(F)(F)F
- AC50 [5]: 9.34 µM (active)
- AC50 [2]: 0.0791 µM (active)

Structure (SMILES): COc1ccc(O)c(C(C)(C)C)c1
- outcome [7]: inactive
- AC50 [2]: 10 µM (active)
- AC50 [1]: 12.1 µM (active)

Structure (SMILES): ClC1=C(Cl)[C@]2(Cl)[C@@H]3[C@@H](Cl)[C@H]4O[C@H]4[C@@H]3C1(Cl)C2(Cl)Cl
- AC50 [7]: 7.84 µM (active)

Structure (SMILES): Cc1ccc(O)c(C)c1
- outcome [3]: inactive

Structure (SMILES): CC#Cc1cc(C)nc(Nc2ccccc2)n1
- AC50 [5]: 1.96 µM (active)

Structure (SMILES): O=C(N[C@H]1CN2CCC1CC2)c1cc2ccoc2cn1
- AC50 [4]: 2.09 µM (active)

Structure (SMILES): CCNc1nc(NC(C)C)nc(SC)n1
- AC50 [5]: 4.92 µM (active)
- AC50 [1]: 4.91 µM (active)

Structure (SMILES): ClC1=C(Cl)[C@]2(Cl)[C@@H]3[C@@H]4C[C@@H]([C@H]5O[C@@H]45)[C@@H]3[C@@]1(Cl)C2(Cl)Cl
- AC50 [7]: 3.88 µM (active)
- AC50 [1]: 3.57 µM (active)

Structure (SMILES): C[C@]12CCC(=O)C=C1CC[C@@H]1[C@@H]2CC[C@]2(C)C(=O)CC[C@@H]12
- AC50 [1]: 10 µM (active) and 6.19 µM (active) and 5.77 µM (active)
- AC50 [8]: 1.52 µM (active)

Structure (SMILES): Cc1cc2c3c(c1)C(c1ccccc1)=N[C@@H](NC(=O)c1ccncc1)C(=O)N3CC2
- outcome [6]: inactive

Structure (SMILES): CC(c1ccc(O)cc1)(c1ccc(O)cc1)c1ccc(O)cc1
- AC50 [1]: 1.73 µM (active)

Structure (SMILES): ClC(Cl)=C(c1ccc(Cl)cc1)c1ccc(Cl)cc1
- outcome [7]: inactive
- outcome [1]: inactive
- outcome [8]: inactive
- outcome (rat CYP2B1, gene 24300): inactive

Structure (SMILES): ClC1=C(Cl)[C@]2(Cl)[C@@H]3[C@H]4C[C@H]([C@@H]5O[C@H]45)[C@@H]3[C@@]1(Cl)C2(Cl)Cl
- AC50 [7]: 4.45 µM (active)

Structure (SMILES): CCC(C)(CC)c1cc(NC(=O)c2c(OC)cccc2OC)on1
- outcome [9]: inactive
- AC50 [2]: 2.79 µM (active)
- AC50 [1]: 5.05 µM (active)

Structure (SMILES): CCC(C)(c1ccc(O)cc1)c1ccc(O)cc1
- AC50 [7]: 4.81 µM (active)
- AC50 [2]: 6.47 µM (active)
- outcome [6]: inactive
- AC50 [1]: 4.4 µM (active)

Structure (SMILES): CCC(C)c1cc([N+](=O)[O-])cc([N+](=O)[O-])c1O (stereo unspecified)
- AC50 [1]: 15.2 µM (active)

Structure (SMILES): C[C@]12CCC(=O)C=C1CC[C@@H]1[C@@H]2CC[C@@]2(C)[C@H]1CC[C@]2(C)O
- AC50 [1]: 9.15 µM (active)
- AC50 [8]: 5.45 µM (active)

Structure (SMILES): Oc1ccc(C(c2ccc(O)cc2)(C(F)(F)F)C(F)(F)F)cc1
- AC50 [7]: 4.71 µM (active)
- AC50 [2]: 0.406 µM (active)
- AC50 [6]: 7.65 µM (active)
- AC50 [3]: 3.97 µM (active)
- AC50 [1]: 0.145 µM (active)

Structure (SMILES): Cc1cccc(C)c1N
- outcome [6]: inactive

Structure (SMILES): Oc1c(Cl)c(Cl)c(Cl)c(Cl)c1Cl
- outcome [7]: inactive

Structure (SMILES): CCOC(=O)C(O)(c1ccc(Cl)cc1)c1ccc(Cl)cc1
- AC50 [1]: 0.596 µM (active)

Structure (SMILES): NS(=O)(=O)C(F)(F)C(F)(F)C(F)(F)C(F)(F)C(F)(F)C(F)(F)C(F)(F)C(F)(F)F
- AC50 [2]: 1.97 µM (active)

Structure (SMILES): CC(C)(c1ccccc1)c1ccc(O)cc1
- AC50 [7]: 7.47 µM (active)
- outcome [4]: inactive
- AC50 [2]: 10 µM (active)
- outcome [6]: inactive
